Assay outcomes: PubChem BioAssay, Buhrlage Lab, Dana-Farber Cancer Institute and Novartis Institutes for BioMedical Research (Cambridge, Mass)
Compounds with a hit are over-represented: about 14% of the library has one in this group of screens.
USP17 inh – inhibitors of human USP17 deubiquitinase | purified USP17, Ub-rhodamine cleavage fluorescence, 3 h | hit rate 6.5% among 47,000 | inhibition, % at 50 µM
USP8 inh – inhibitors of human USP8 deubiquitinase. P40818. inhibition, % at 20 µM. hit rate 4.2% among 47,000. purified USP8, Ub-rhodamine cleavage fluorescence, 30 min
USP30 block – inhibitors of human USP30 deubiquitinase; hit rate 5.3% among 47,000; inhibition, % at 25 µM; AID 1645860; Q70CQ3; purified USP30, Ub-rhodamine cleavage fluorescence
USP28 block – blocks human USP28 ubiquitin-rhodamine cleavage | purified USP28, Ub-rhodamine cleavage fluorescence, 30 min | inhibition, % at 25 µM | hit rate 3% among 47,000 | AID 1645857
Large screens that a line does not name were inactive. Cut-off read from the data, not from the text of the source: active = inhibition above about 30%; inactive = the rest.

COc1ccc(C(=O)CN2C(=O)N(c3cccc(C)c3)S(=O)(=O)c3ccccc32)cc1	none
CC(C)N(c1ccccc1)c1ccc(NC(=O)c2ccccc2[N+](=O)[O-])cc1	none
Cc1ccc(Cn2nnc3c(=O)[nH]c(C4CCN(C(=O)CC(C)(C)C)CC4)nc32)cc1	USP28 block 32
CCN1CCN(Cc2nc3nc(C)cc(N4CCCCCC4)n3n2)CC1	none
COc1ccccc1NC(=O)CN1CN(c2cccc(F)c2)c2ncccc2S1(=O)=O	none
Cn1c(=O)n(Cc2ccccn2)c(=O)c2cnc(-c3ccc(Cl)cc3)nc21	none
Cn1c(=O)cc(C(=O)N2CCCC2c2ccc3c(c2)OCCCO3)c2ccccc21 (stereo not given)	none
Cc1ccc(C(=O)NCc2ccc(C(=O)Nc3ccccc3C)o2)cc1	none
Cc1ccc(CNC(=O)Cc2nnc(-c3ccc4ncccc4c3)o2)cc1	USP17 inh 31
CS(=O)(=O)c1ccc2nc(N(Cc3ccccc3)C(=O)c3ccc4ccccc4c3)sc2c1	none
Cc1nc(C2CN(C(=O)c3cnc4ccccc4c3)CCO2)cc(=O)[nH]1 (stereo not given)	none
COc1ccc2c(c1)c1ncn(CCN3CCCC3)c(=O)c1n2C	none
CCN(CC)S(=O)(=O)c1ccc(OC)c(Nc2nc(-c3ccccc3)nc3ccccc23)c1	USP17 inh 39.0
COc1ccc(N2CCN(Cc3nnnn3Cc3ccc4c(c3)OCO4)CC2)cc1	USP17 inh 42.4, USP30 block 52.9
CC(=O)Nc1ccc(SCc2nnc(-c3ccccc3)o2)cc1	USP28 block 45
FC(F)(F)c1cc(C(F)(F)F)c2ccc(N3CCC4(CC3)OCCO4)nc2n1	USP17 inh 30.1
Cc1ccc(S(=O)(=O)NC(C(=O)N=c2sc3ccccc3n2C)C(C)C)cc1 (stereo not given)	USP17 inh 62.8
Cc1cccc(-c2nc(NC(=O)COc3ccc(F)cc3)no2)c1	USP17 inh 71.4, USP8 inh 82.9, USP30 block 68.0, USP28 block 60.5
COc1cc2c(cc1OC)C(COc1cc(C)cc(C)c1)NCC2 (stereo not given)	USP8 inh 64.9
Cc1cc(N2CC3(CCCCC3)OC2=O)nc(C2CCNCC2)n1	none
COc1ccc(Cl)cc1NC(=O)Cn1c(=O)n(CCCC(=O)NCc2ccc(C)cc2)c(=O)c2sccc21	USP8 inh 67.6
CCCN1C(=O)C2(CC(=O)Nc3[nH]ncc32)c2ccccc21 (stereo not given)	none
Cc1ccc(-c2noc(CCC(=O)Nc3nnc(C)s3)n2)cc1	none
CC(=O)c1cc2c(=O)c3c(C(=O)O)c(O)c(O)cc3oc2c(C(C)=O)c1-c1coc2cc(O)c(O)c(C(=O)O)c2c1=O	USP17 inh 46.4, USP28 block 40.4
COc1ccc(S(=O)(=O)N(CC(=O)NCc2ccco2)c2ccc(C)cc2)cc1	USP8 inh 30.3
Cc1ccc(NC(=O)/C=C/c2cnn(C)c2)cc1C	none
COc1ccc2[nH]c3c(=O)n(CCN4CCOCC4)cnc3c2c1	none
O=C(CSc1ncn(-c2ccccc2)n1)Nc1ccc(Cc2ccncc2)cc1	USP17 inh 41, USP30 block 39, USP28 block 46
COC(=O)c1cc2occc2n1CC(=O)Nc1ccccc1C(F)(F)F	none
Cc1ccc(/C=C/C(=O)Nc2ccc3c(c2)OCCO3)cc1	USP28 block 79.6
Cn1c(CCN2CCN(c3ccc(F)cc3)CC2)nc2cc(NC(=O)c3ccc(Cl)cc3)ccc21	USP17 inh 33.1, USP8 inh 36.7, USP30 block 35.7
CCOc1ccc(S(=O)(=O)N(CC(=O)NCc2ccccc2C)c2ccccc2)cc1	USP17 inh 45.0
O=C(NCc1csc(-c2ccccc2)n1)c1cc(F)cc2c1OCOC2	USP17 inh 33
Cc1cn2nnc(C(=O)NC3CCc4ccccc43)c2c(=O)[nH]1 (stereo not given)	USP8 inh 63.5
CC(C)(C)n1cc(C(=O)N2CCCCCC2c2ccncc2)cn1 (stereo not given)	none
Cc1cc2cc(CNC(=O)NC3CCCCC3)ccc2n1C	USP17 inh 33
COc1ccccc1C1CCN(c2ncccc2[N+](=O)[O-])CC1	none
COc1cccc(-c2cc(C(=O)Nc3cc(C)n(Cc4ccc(Cl)cc4)n3)no2)c1	USP8 inh 38.1, USP30 block 75.3
O=C(CCn1c(=O)c2ccccc2n(Cc2ccc([N+](=O)[O-])cc2)c1=O)NCc1ccco1	none
Cc1occc1C(=O)N1CC[C@@H]2CN(Cc3ccncc3)CCO[C@@H]2C1	none (no result: USP30 block, USP28 block)
COc1ccccc1-c1cc2c(=O)n(Cc3nc(-c4cccc(F)c4)no3)ccn2n1	none
CCN1C[C@H]2C3(CCN(C(=O)c4ccccc4)CC3)CC[C@@]2(C(=O)N(C)C)C1	none
CCN1C(SCc2ccccc2F)=NS(=O)(=O)c2ccccc21	USP28 block 74.2
CC(=O)N1CCC2(CC1)CN(Cc1ccncc1)Cc1ccccc1O2	none
COc1cccc(-c2ccc3c(C4CCCN4C(=O)c4cccnc4)nnn3c2)c1 (stereo not given)	none
CS(=O)(=O)c1cccc(C(=O)Nc2sc3c(c2C(N)=O)CCCC3)c1	USP17 inh 36
Cc1ccc(Cl)cc1NC(=O)Cn1c(=O)n(CCC(=O)NC2CCCC2)c(=O)c2ccccc21	USP30 block 41.1
COc1ccc(CNc2nc(-c3ccccc3)no2)cc1	none
CN1CN(C2CC(O)C(CO)O2)C(=O)NC1=O (stereo not given)	none
Cc1cccc(NC(=O)C(Sc2ccc(NC(=O)c3ccccc3C(=O)O)cc2)c2ccccc2)c1 (stereo not given)	none
O=C1C(NS(=O)(=O)Cc2cccc(F)c2)CCN1c1ccc(F)cc1 (stereo not given)	USP17 inh 43
CCOc1ccc(Nc2cc(C(=O)NCc3ccc(C)cc3)c3ccccc3n2)cc1	USP17 inh 53 (no result: USP30 block, USP28 block)
O=C1C(NS(=O)(=O)Cc2cccc(F)c2)CCN1c1ccccc1 (stereo not given)	USP17 inh 44, USP30 block 34
CC(C)(C)OC(=O)N1CC2(CCC(C(=O)O)CC2)c2ccccc21 (stereo not given)	none
Cc1cnnn1-c1ccc(C(=O)Nc2cccc(Cl)c2)cc1	USP17 inh 80.4, USP30 block 54.2
O=C(CN1C(=O)c2cccc3cccc1c23)NCCSCc1ccc(Cl)c(Cl)c1	USP8 inh 53
Cc1ccc(C)c(NC(=O)Cn2ccc3ccn(C)c3c2=O)c1	USP17 inh 46
O=C(Nc1ccccc1)Nc1ccc(F)c(-c2nnc(-c3ccccc3)o2)c1	none
COc1cc2c(cc1NC(=O)COc1ncnc3sccc13)oc1ccccc12	none
CCOC(=O)c1csc(NC(=O)c2cc(-c3ccccc3)nc3ccccc23)n1	none
O=C(Nc1ccc(S(=O)(=O)NC2CCCc3ccccc32)cc1)C(=O)N1CCOCC1 (stereo not given)	none
CC(C)(C)C(=O)Nc1ccc(C(=O)Nc2cccc(-c3nnc(-c4ccccc4)o3)c2)cc1	USP17 inh 44, USP30 block 55
Cc1cccc(NC(=O)c2nc(N3CCSCC3)c3cnn(C)c3n2)c1	USP17 inh 64
COC(=O)c1ccc(C(=O)Nc2ccc3sccc3c2)cc1	USP8 inh 30.7
